HIV Env fusion: inhibitors of HIV-1 Env-driven cell-cell fusion, primary screen, HeLa-JRFL effector, CEM21 target cells, luciferase | inhibition, % at 12.3 µM | 360,000 tested, 1.1% active | AID 651610, 2012;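 active = mean replicate inhibition score of at least 50 and every replicate individually at or above 50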;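 note: 0% = plate neutral controls and 100% = maraviroc near 300 nM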
AF4-AF9 inh: inhibitors of AF4 peptide binding to AF9, primary screen, biochemical, AlphaScreen, biotin-AF4 peptide, FLAG-AF9, single point | inhibition, % at 10 µM | AID 651704, 2012 | 350,000 tested, 0.47% active;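 active = every replicate reaching a set inhibition limit, whatever the replicate mean, cut at about 25% in these data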;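 note: 0% = plate neutral control median and 100% = total signal loss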
Target sequence (P42568 whole entry, looked up): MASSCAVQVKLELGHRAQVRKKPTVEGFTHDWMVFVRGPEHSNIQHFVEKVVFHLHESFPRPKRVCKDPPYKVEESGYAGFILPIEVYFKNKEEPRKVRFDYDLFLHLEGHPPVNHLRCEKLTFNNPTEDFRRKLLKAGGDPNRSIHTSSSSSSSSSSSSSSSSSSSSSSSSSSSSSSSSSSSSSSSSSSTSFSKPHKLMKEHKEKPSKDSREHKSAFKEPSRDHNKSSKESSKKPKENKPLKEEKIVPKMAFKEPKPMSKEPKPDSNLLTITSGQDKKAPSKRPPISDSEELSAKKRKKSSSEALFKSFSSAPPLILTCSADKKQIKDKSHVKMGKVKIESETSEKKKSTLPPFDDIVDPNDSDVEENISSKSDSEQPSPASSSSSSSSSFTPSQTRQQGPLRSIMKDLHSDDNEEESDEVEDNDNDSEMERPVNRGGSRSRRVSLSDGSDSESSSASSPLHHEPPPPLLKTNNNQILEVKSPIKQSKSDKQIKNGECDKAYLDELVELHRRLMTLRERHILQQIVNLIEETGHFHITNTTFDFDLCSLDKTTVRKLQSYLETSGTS
PGC1a acetyl inh: inhibitors of PGC1a acetylation signal, primary screen, cell-based, U2OS, AlphaScreen, inhibitor mode. AlphaScreen anti-acetyl-lysine; with virally co-expressed GCN5 acetyltransferase. inhibition, % at 15.6 µM. 350,000 tested, 0.17% active;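 active = every replicate shows inhibition of at least 40%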;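 note: 0% = neutral control wells and 100% = positive control wells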
INS-1E GSIS act: GLuc luminescence reporter in INS-1E cells, primary screen for activators of glucose-dependent secretion of insulin. INS-1E GLuc reporter insulin secretion, 2-3 h. activation, % at 16.6 µM. 370,000 tested, 0.61% active. AID 743287, 2014;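 active = lowest replicate activation of at least 40%, so every replicate reaches that level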;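 note: 0% = median of neutral control wells and 100% = median of IBMX positive control wells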
NSD2 inh: NSD2 histone methyltransferase inhibitors, primary screen, biochemical, AlphaScreen, single concentration, set 2 | Histone-lysine N-methyltransferase NSD2 (Homo sapiens), O96028 | AID 743445, 2014 | inhibition, % at 12.5 µM | 310,000 tested, 0.54% active | NSD2 peptide methylation, 120 min; in the data active = inhibition above about 50%
* marks the source's active call; other numbers are inactive results; ? = inconclusive; . = no result shown; [ ] = remark or other dose. Most compounds without a hit are left out; they make up all but 2.1% or so of the library.

SMILES | HIV Env fusion | AF4-AF9 inh | PGC1a acetyl inh | INS-1E GSIS act | NSD2 inh
CCN(Cc1ccccc1)c1cc2c(c3c1ccn3C)C1CCC2C1 (centres undefined) | 30 | 25* | 7 | -14 | .
C[C@H](C(=O)N(C)C[C@H]1OCc2ccccc2-c2ccccc2C(=O)N([C@@H](C)CO)C[C@H]1C)c1ccccc1 | 21[16.7 µM] | -1 | -3 | 1 | .
O=C(C[C@@H]1CC[C@@H]2[C@H](COC[C@@H](O)CN2S(=O)(=O)c2ccc(F)cc2)O1)NCC1CCCCC1 | 3[16.7 µM] | ? | -4 | -7 | .
O=C(CC(C(=O)O)c1c[nH]c2ccccc12)c1ccccc1 (centres undefined) | 12 | -1 | 81* | -6 | 29
Cc1ccc(S(=O)(=O)N(C)C[C@H]2OCCCC[C@H](C)Oc3ccc(NC(=O)NC4CCCCC4)cc3C(=O)N([C@H](C)CO)C[C@@H]2C)cc1 | -22[16.7 µM] | -8 | -2 | -17 | .
CCCCn1c(N2CCCC2)nc2c1c(=O)[nH]c(=O)n2C | 6 | 1 | 7 | 84* | 0
CN(Cc1ccccc1)S(=O)(=O)c1ccc2c(c1)OCCO2 | . | . | 3 | . | 5
CCn1c(SCc2nc3cc(OC)c(OC)cc3c(=O)[nH]2)nc2ccccc21 | 12 | -1 | 7 | 15 | -5
COc1ccc2c3c(n(C)c2c1)[C@H](CO)N(C(=O)Nc1ccc(F)cc1)CC31CN(C(=O)NC2CCCC2)C1 | . | -4 | -4 | -15 | .
CCC[C@H](CN[C@@H](CNC)[C@H](C)CC)NCCc1cc(C(F)(F)F)cc(C(F)(F)F)c1 | -19 | -18 | -4 | 24 | .
Cc1ccc(S(=O)(=O)Nc2nc(C)cc(NN)n2)cc1 | -28 | -1 | 14 | 46* | -3
COC(=O)c1sccc1NC(=O)COc1ccc(Cl)cc1Cl | -100 | . | . | 61* | -1
O=C(CSc1nc2ccccc2n1CCc1ccccc1)NC1CC1 | 16 | 0 | . | 5 | -1
O=C(CSc1nc2ccccc2n1Cc1ccccc1)NN=Cc1c[nH]c2ccccc12 | . | . | . | . | 0
COc1ccc(NS(=O)(=O)c2ccc(N3CCCC3)c(NC(=S)Nc3ccc(SC(F)F)cc3)c2)cc1 | . | 14 | -12 | 1 | -4
Cc1ccc(Cn2c(=O)c3ccccc3n3c(CCC(=O)NCCN4CCOCC4)nnc23)cc1 | . | . | 2 | . | 2
O=C(CSc1nc2ccccc2c(=O)n1Cc1ccco1)c1ccc(F)cc1 | 58* | . | 4 | . | -1
CC1Cc2ccccc2N1S(=O)(=O)c1cccc(C(=O)NCc2ccncc2)c1 (centres undefined) | . | 3 | -17 | -44 | 4
C[C@@H]1CCCCO[C@H](CN(C)Cc2ccc3c(c2)OCO3)[C@H](C)CN([C@@H](C)CO)C(=O)c2cc(NC(=O)Nc3ccc(C(F)(F)F)cc3)ccc2O1 | 15[16.7 µM] | 5 | -6 | -8 | .
C[C@@H]1CCCCO[C@H](CN(C)Cc2ccc(C(F)(F)F)cc2)[C@H](C)CN([C@@H](C)CO)C(=O)c2cc(NC(=O)Nc3ccc4c(c3)OCO4)ccc2O1 | 26[16.7 µM] | -1 | 0 | -7 | .
COC(=O)c1ccccc1NC(=O)CN1CCC(NC(=O)c2ccc(C)cc2)CC1 | -79 | . | -4 | -18 | 0
Cc1cccc(N2CCN(C(=O)CCC(=O)N3Cc4ccccc4Oc4ncccc43)CC2)c1C | 4 | 47* | -6 | -41 | 4
O=C1CCCc2ccccc2N1Cc1ccc(Cl)cc1Cl | . | . | 56* | . | -2
COc1ccc(/C=N/NC(=O)CCSc2nc3ccccc3s2)cc1OC | 2 | 5 | -2 | 54* | 1
O=C(Nc1ccc(CN2CCOCC2)cc1)c1ccc(Cl)cc1 | -33 | -9 | . | 7 | -4
SMILES | HIV Env fusion | AF4-AF9 inh | PGC1a acetyl inh | INS-1E GSIS act | NSD2 inh
COc1cccc(C(=O)Nc2ccc3c(c2)C(=O)N(C)[C@H]2CC[C@@H](CC(=O)NCC(F)(F)F)O[C@H]2CO3)c1 | 23[16.7 µM] | -2 | -5 | -5 | .
O=C1C(Oc2ccccc2)C(c2cccs2)N1Cc1ccc2c(c1)OCO2 (centres undefined) | . | . | . | -6 | -3
CN(C[C@H](Cc1ccccc1)N(C[C@@H](CC1CCCCC1)N(CCc1ccccc1)N=O)N=O)N=O | 56* | . | . | -19 | .
CCCc1nnc(SCC(=O)Nc2cc(C)on2)n1CCOC | 2 | 2 | 3 | -4 | -3
Cc1noc(C)c1S(=O)(=O)NC(=O)C1(C)CCN1C(=O)C1(c2ccc(Cl)cc2)CCC1 (centres undefined) | -8 | -1 | 5 | 55* | -2
CCOC(=O)c1ccc(S(=O)(=O)N2CCN(C(C)=O)CC2)cc1 | -21 | 0 | 2 | 6 | -3
Clc1ccc(CN2CCCCCC2)cc1 | -62 | -3 | . | 14 | -1
NC(=NCc1ccccc1)NN=Cc1ccnc2ccccc12 | 9 | 27* | . | 2 | 20
O=C1Nc2ccc(Cl)cc2C(=O)C1(F)c1ccccc1 (centres undefined) | -1 | -5 | 7 | 1 | 2
CCOC(=O)C1=CC[C@@H](c2cccc(Br)c2)N(S(=O)(=O)c2ccc(F)cc2)[C@H]1c1cccc(Cl)c1 | 60* | -3 | . | -9 | -2
CC(=O)c1ccc(OCc2cc(C(=O)N3CCN4CCCC4C3)no2)cc1 (centres undefined) | . | 1 | . | 3 | 1
CCOC(=O)[C@]12CCCC=C1N(Cc1ccccc1)C(=O)[C@H](CC(=O)NCCCOC)C2 | 60* | -1 | . | 10 | .
COc1ccccc1CNc1nc(C)c(C(=O)N(C)C)s1 | -6 | ? | . | 14 | 20
Cc1cccc(C)c1OCCOC(=O)c1cccc(S(=O)(=O)N2CCOCC2)c1 | . | -3 | 1 | . | -2
COc1cc(C(=O)NNC(=O)c2cc(=O)[nH]c3ccccc23)cc(OC)c1OC | 20 | 1 | . | -6 | -2
COc1cc(C(=O)C(=O)c2cc(OC)c(O)c(OC)c2)cc(OC)c1O | 6 | 6 | . | 8 | -1
Fc1cccc(CN2C[C@@H]3N[C@H](C2)C3c2ccc(-c3cncnc3)cc2)c1 (some centres undefined) | . | 0 | 2 | -6 | .
COc1ccc(S(=O)(=O)N2CCCCC2)cc1NC(=O)Cc1sc(C)nc1-c1ccc(F)cc1 | 80* | 11 | -12 | -38 | -12
NCCCn1c(C(=O)c2cc(Cl)c(N)c(Cl)c2)c2ccc([N+](=O)[O-])cc2[n+]1[O-] | -47 | 11 | 54* | -5 | .
S=C(NCc1ccccc1)N1CCCCC1 | 26 | 0 | . | -9 | -1
O=c1c2ccc(Cl)cc2[nH]c(=S)n1CCC1=CCCCC1 | -402 | . | . | 166* | 1
O=C(c1cccnc1)N1CCCCN2[C@H](C1)[C@H](c1ccc(C#Cc3ccccn3)cc1)[C@@H]2CO | . | 25* | 12 | -12 | .
CCN(C(=O)CN1CCN(c2ccccc2F)CC1)c1c(N)n(Cc2ccccc2)c(=O)[nH]c1=O | 6 | -1 | -2 | 1 | 1
COc1ccc2c3c([nH]c2c1)[C@H](CO)N(S(C)(=O)=O)CC31CCN(Cc2cccc(F)c2)CC1 | . | 36* | -2 | -9 | .
Cc1ccc(C(=O)N/C(=C/c2ccc(Cl)cc2)C(=O)N2CCOCC2)cc1 | 1 | 0 | . | 51* | 4
SMILES | HIV Env fusion | AF4-AF9 inh | PGC1a acetyl inh | INS-1E GSIS act | NSD2 inh
Cc1c(C)c2ccc(OCC(=O)Nc3ccccn3)c(C)c2oc1=O | 83* | 0 | . | -5 | .
O=C1CN(C(=O)c2cc(Br)c(Br)s2)c2ccccc2N1 | . | . | 3 | . | 7
C=CCn1c(SCC(=O)O)nc2sc(CC)cc2c1=O | -8 | -4 | 1 | 25 | -2
Cc1noc(C)c1NC(=O)N(C)C[C@@H]1Oc2cc(C#CCC(C)C)ccc2S(=O)(=O)N([C@@H](C)CO)C[C@@H]1C | -55[16.7 µM] | 28* | -1 | -5 | .
O=C(CN(Cc1ccccc1)C(=O)CCC(=O)Nc1nccs1)NCc1ccccc1 | 3 | 43* | -2 | 15 | -2
CCCc1cc(C(=O)Nc2sc(C(C)=O)c(C)c2C(=O)OCC)no1 | -1 | 6 | . | . | .
